The text below walks through data of PubChem BioAssay.

The target in assay [1] is ATP-dependent translocase ABCB1 (Homo sapiens) (UniProt P08183). As to the kind of experiment: P-glycoprotein substrate transport blockade – cell-based (AID 377; in the data active = fluorescence slope change above about 50%). As to conditions: MDR1-expressing cells, fluorescent substrate accumulation slope; stronger effect = higher value; concentration not given here.
The nature of assay [2]: blockers of polyQ-driven CASP3 activation – cell-based (AID 1583). As to conditions: polyglutamine-induced caspase-3 activation, cell assay; stronger effect = higher value;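 tested at 10 µM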.
Assay [3] in a line: yeast 75Q aggregation reduction – 75Q-TubU reporter (AID 1593). The settings on record: Yeast 75Q polyglutamine aggregation reporter.
The nature of assay [4]: restoration of touch response, mutant HTT neurons – whole organism, C. elegans mechanosensory neurons, N-terminal huntingtin (AID 1599). As to conditions: C. elegans polyQ-huntingtin mechanosensory neurons, stronger effect = higher value.
Assay [5] is described as follows: blockers of cytochrome c efflux from mitochondria – biochemical, purified mitochondria (AID 1603).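 Also: mouse liver mitochondria challenged with calcium chloride; signal normalized to the plate average as 100%.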 As to conditions: stronger effect = lower value.
The nature of assay [6]: polyglutamine aggregate formation blockers (AID 1604). As to conditions: polyglutamine-induced protein aggregation inhibition assay; stronger effect = higher value; tested at 2.5 µM.
Assay [7] can be described thus: glutamate transport activators, MN-1 cells, MN-1 cell line (AID 1612).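 Also: tested at 1 µM final; 0% = mean of DMSO vehicle wells on each plate; positive means more glutamate uptake than control and negative means less.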 The settings on record: MN-1 motor neuron cells, stronger effect = higher value.
A short description of assay [8]: GFP-Q80 aggregate reduction, neuronal-like cells, cell-based, NGF-treated PC12, GFPQ80 (AID 1614).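 Also: lower means fewer inclusions and 0 means no inclusions at all.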 As to conditions: PC12 NGF-treated GFP-polyQ80 inclusion reduction.
Assay [9] is described as follows: 75Q-TubH aggregate inhibition, S. cerevisiae, yeast (AID 1616). The settings on record: S. cerevisiae 75Q-TubH polyglutamine aggregation suppression; stronger effect = higher value.
Assay [10] can be described thus: compounds altering viability of human ES cells (AID 493140).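 Also: cells exposed to compounds for four days before counting.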 The settings on record: human embryonic stem cell survival screen; stronger effect = higher value.
Assay [11] can be described thus: P. berghei load reduction in hepatocytes – cell-based, HepG2, luciferase luminescence, HepG2 viability, primary screen (AID 624349; in the data active = parasite load remaining mostly below about 12%, no sharp cut-off; inactive = mostly above about 10%;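 also: 100% = mean of DMSO negative control wells on the same plate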). As to conditions: P. berghei liver stage in HepG2, luciferase luminescence, concentration not given here; parasite load remaining: stronger effect = lower value; viability: measured here: HepG2 viability without parasites.
Assay [12] concerns the target 6-phosphogluconate dehydrogenase, decarboxylating (Homo sapiens) (UniProt P52209). Kind of assay: inhibition of human phosphogluconate dehydrogenase – biochemical, recombinant enzyme, NADPH absorbance, primary screen (AID 1159550;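 active = at least 20% inhibition of 6-phosphogluconate dehydrogenase activity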). As to conditions: recombinant 6PGD, NADPH absorbance 341 nm; at 10 µM; stronger effect = higher value.
Assay [13] can be described thus: EMT-state selective cytotoxicity in co-culture – imaging, PC-3E GFP, TEM4-18 mCherry, primary screen (AID 1345086;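 active = compounds killing one labelled cell type while sparing the other, by normalised counts and ratio limits, not self-fluorescent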;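 as to all read-outs here: cells exposed to compound for 72 h before imaging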;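 as to red/green cell ratio (normalised): normalised mesenchymal count divided by normalised epithelial count so high means epithelial killing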). The settings on record: PC-3E GFP / TEM4-18 mCherry co-culture, imaging cell counts, at 1 µM; for red/green cell ratio (normalised): actives lie on both sides.
For assay [14], the system named is Aerobactin synthetase IucA (Klebsiella pneumoniae hvKP1). Kind of assay: IucA enzyme inhibition, primary screen, biochemical, Spectrum library (AID 1346200).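 Also: 100% = wells without compound and 0% = wells lacking enzyme.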 The settings on record: malachite green pyrophosphate, A620, at 8 µM, stronger effect = lower value.
The nature of assay [15]: viability loss with induced miR-34 in A549 – imaging, A549 dox-inducible miR-34, nuclei and caspase counts, primary screen (AID 1347080;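 active = compounds whose cell count with miR-34 switched on is under 0.7 times the count with it off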). The settings on record: A549 miR-34 inducible, Hoechst nuclei count, 48 h.
Assay [16] addresses Mitogen-activated protein kinase 7 (Homo sapiens) (UniProt Q13164). As to the kind of experiment: Gal4-ERK5 driven luciferase induction – cell-based, HTS, primary screen (AID 1508626;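 active = luciferase signal above three times the same-plate solvent-only control wells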;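 also: luciferase driven by Gal4-ERK5 fusion binding five Gal4 sites before minimal TATA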). The settings on record: HeLa Gal4-ERK5 transactivation, 18 h, at 5 µM, stronger effect = higher value.
The nature of assay [17]: MELAS cybrid and Rieske KO viability enhancers – cell-based, MELAS cybrids, Rieske KO mouse fibroblasts, CellTiter-Glo, primary screen (AID 1508586;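 active = mean z-score across replicates of 1.96 or higher in either the MELAS or the Rieske mutant cell line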;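 also: z relative to plate mean and SD of compound and empty wells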). As to conditions: low glucose.
The target of assay [18] is NAD(+) hydrolase SARM1 (Homo sapiens) (UniProt Q6SZW1). As to the kind of experiment: blocking NAD cleavage by SARM1 SAM-TIR – cell lysate, NAD-Glo luminescence (AID 1508614;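 active = compound whose remaining NAD level is above about 45 nM, limit read from the data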;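 also: higher remaining NAD means stronger inhibition of SARM1 NADase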). The settings on record: SAM-TIR HEK293T lysate NADase, at 1 µM, stronger effect = higher value.
Setting [19] is: measured here: epithelial PC-3E GFP cell survival.
Where [20] appears, read: measured here: mesenchymal TEM4-18 mCherry cell survival.
The mark [21] stands for this setting: measured here: relative caspase fold change +Dox/-Dox.
Where [22] appears, read: measured here: total cells with miR-34 induction, stronger effect = lower value.
Where [23] appears, read: measured here: total cells without miR-34 induction.

“And” between values parts separate entries of the source, which are not always exact repeats. Equal values may be shown once. Inconclusive results are not listed. For some of these results: Potency and affinity values are given separately. The source made the active and inactive calls. Unless noted, no rule for the calls is given here.

Sequence of Mitogen-activated protein kinase 7 (Homo sapiens) (Q13164 whole entry, looked up, the tested form may be a part): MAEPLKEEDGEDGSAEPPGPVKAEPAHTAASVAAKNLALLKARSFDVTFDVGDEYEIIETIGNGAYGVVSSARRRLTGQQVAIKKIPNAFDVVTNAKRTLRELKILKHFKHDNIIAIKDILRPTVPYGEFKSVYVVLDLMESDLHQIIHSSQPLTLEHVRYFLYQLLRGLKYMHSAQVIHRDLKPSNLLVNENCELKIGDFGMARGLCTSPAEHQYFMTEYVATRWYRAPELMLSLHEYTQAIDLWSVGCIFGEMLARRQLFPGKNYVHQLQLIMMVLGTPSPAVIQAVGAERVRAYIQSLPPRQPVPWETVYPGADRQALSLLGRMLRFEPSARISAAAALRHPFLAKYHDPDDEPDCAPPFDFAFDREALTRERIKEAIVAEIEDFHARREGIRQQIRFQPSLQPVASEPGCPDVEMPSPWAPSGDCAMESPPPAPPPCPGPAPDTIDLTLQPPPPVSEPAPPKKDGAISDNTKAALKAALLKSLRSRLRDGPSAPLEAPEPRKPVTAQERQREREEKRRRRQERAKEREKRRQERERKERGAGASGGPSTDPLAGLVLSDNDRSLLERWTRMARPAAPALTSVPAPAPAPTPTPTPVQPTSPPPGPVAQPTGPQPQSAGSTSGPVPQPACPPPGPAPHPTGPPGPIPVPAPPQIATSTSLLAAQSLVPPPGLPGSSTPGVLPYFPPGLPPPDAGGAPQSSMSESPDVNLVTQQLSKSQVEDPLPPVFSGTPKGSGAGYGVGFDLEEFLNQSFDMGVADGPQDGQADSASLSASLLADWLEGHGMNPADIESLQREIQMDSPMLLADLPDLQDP
Sequence of 6-phosphogluconate dehydrogenase, decarboxylating (Homo sapiens) (P52209 whole entry, looked up): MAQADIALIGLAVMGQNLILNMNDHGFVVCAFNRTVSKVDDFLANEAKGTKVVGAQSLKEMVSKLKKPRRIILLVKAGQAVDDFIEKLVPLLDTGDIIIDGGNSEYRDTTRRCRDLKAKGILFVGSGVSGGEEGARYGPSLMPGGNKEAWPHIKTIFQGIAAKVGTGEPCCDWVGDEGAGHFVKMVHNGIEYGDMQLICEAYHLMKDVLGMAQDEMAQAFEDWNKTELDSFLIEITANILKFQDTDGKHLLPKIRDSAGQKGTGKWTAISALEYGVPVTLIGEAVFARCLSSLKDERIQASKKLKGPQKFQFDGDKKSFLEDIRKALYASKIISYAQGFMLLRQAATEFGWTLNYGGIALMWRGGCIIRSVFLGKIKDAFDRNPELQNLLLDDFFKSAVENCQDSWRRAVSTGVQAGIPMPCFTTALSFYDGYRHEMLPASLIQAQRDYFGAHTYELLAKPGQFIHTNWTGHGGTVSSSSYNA
Sequence of ATP-dependent translocase ABCB1 (Homo sapiens) (P08183 whole entry, looked up): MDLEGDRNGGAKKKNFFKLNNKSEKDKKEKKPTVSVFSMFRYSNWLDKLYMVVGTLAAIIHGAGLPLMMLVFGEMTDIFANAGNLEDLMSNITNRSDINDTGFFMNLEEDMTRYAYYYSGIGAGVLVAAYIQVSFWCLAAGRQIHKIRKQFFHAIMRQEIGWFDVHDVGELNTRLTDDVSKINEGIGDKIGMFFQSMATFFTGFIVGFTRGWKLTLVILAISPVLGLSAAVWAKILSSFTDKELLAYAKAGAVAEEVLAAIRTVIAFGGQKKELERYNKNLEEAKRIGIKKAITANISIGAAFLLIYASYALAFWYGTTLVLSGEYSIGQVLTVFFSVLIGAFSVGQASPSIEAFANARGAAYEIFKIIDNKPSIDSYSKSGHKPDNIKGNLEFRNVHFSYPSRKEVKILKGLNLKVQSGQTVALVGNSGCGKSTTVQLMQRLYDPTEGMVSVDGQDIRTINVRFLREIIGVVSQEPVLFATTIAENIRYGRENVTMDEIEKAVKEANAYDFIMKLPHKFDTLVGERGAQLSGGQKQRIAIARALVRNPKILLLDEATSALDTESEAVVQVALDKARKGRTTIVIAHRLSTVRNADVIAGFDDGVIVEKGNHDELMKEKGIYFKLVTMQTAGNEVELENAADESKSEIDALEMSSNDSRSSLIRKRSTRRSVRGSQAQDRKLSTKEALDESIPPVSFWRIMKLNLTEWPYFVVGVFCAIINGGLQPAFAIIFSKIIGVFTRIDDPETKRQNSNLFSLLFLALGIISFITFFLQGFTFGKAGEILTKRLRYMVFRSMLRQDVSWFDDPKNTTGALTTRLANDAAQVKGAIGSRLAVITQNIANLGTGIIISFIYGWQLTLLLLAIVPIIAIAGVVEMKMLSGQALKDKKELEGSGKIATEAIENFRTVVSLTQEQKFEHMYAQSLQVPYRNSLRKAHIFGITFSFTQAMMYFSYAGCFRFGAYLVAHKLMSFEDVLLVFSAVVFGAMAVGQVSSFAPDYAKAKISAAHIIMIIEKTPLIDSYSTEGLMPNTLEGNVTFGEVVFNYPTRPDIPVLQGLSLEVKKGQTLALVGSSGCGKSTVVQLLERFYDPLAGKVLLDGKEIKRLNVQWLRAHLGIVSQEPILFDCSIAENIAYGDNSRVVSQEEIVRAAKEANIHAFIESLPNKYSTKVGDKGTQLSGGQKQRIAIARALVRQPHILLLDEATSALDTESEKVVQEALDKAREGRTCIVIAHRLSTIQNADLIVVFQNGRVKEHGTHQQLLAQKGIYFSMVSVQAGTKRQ
Sequence of NAD(+) hydrolase SARM1 (Homo sapiens) (Q6SZW1 whole entry, looked up): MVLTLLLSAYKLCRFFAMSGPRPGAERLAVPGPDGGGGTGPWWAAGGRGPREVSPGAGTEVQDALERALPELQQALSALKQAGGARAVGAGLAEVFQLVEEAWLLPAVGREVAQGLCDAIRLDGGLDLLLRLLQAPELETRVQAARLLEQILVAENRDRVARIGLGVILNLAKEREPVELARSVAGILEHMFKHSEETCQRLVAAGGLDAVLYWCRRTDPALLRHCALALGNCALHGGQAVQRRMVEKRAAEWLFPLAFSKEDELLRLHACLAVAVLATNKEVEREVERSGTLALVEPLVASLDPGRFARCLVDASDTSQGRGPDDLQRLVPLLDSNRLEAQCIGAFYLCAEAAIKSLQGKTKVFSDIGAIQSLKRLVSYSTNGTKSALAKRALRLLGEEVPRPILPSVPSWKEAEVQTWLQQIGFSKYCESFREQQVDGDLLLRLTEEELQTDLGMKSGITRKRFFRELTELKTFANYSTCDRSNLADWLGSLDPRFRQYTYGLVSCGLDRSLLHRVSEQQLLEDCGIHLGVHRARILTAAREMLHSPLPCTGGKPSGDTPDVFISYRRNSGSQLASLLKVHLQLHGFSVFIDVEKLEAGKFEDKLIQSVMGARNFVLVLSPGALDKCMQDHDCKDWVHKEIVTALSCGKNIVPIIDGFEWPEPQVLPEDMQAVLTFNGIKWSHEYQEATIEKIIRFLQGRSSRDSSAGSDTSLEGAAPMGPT

On to `CC1=NCCc2c1[nH]c1cc(O)ccc21`, for which the fluorescence slope change in assay [1] is 159% (active). The inhibition in assay [2] was -45.7%; in [12], -14.9% (inactive). This compound also registered a score in assay [3] of 0.81. This compound had a rescue above control in assay [4] of 0.94. Also, the cytochrome c release ratio in [5] was 0.72. The same compound yielded an inhibition of aggregation in [6] of 14.3%. The glutamate uptake change in assay [7] came out at 13.4%. The inclusion score in assay [8] worked out at 2. In addition, the aggregation suppression score in assay [9] was 1.24. Also, the survival in assay [10] was 17.3 (inactive). The parasite load remaining in assay [11] was 47.1% (inactive) and 63.7% (inactive) and 58.9% (inactive). Moreover, the viability in assay [11] was 102% and 67.4% and 76.2%. The red/green cell ratio (normalised) in assay [13] was 0.98 (inactive). In addition, the normalised cell number in [13] (setting [19]) was 1.01; in assay [13] (setting [20]), 0.99. Besides, the activity remaining in assay [14] is 98.9% (inactive). For the same compound, the fold change is 0.845 (inactive) in assay [15] (stronger effect = lower value, cell number ratio, induced over uninduced) and 1.99 in assay [15] (setting [21]). The values for the cell count in assay [15] (setting [22]) and in [15] (setting [23]) were 8870 and 10500, respectively. Moreover, in assay [16], the luciferase signal was 64 AU (inactive).
Consider `COc1cc2c(cc1-c1cc3cc4ccoc4cc3oc1=O)OCO2`, for which the inhibition in [12] was 0.213% (inactive). Besides, in assay [13], the red/green cell ratio (normalised) is 0.88 (inactive). In addition, the normalised cell number in assay [13] (setting [19]) turned out to be 0.99; in assay [13] (setting [20]), 0.87. In [14], the activity remaining is 113% (inactive). Also, the luciferase signal in assay [16] was 44 AU (inactive).
With `C[C@@H](N)[C@@H](O)c1ccccc1`, in assay [11], the parasite load remaining is 28.8% (inactive). For the same compound, the viability in [11] is 110%. Besides, the inhibition in assay [12] was -16.8% (inactive) and 9.51% (inactive). Besides, the red/green cell ratio (normalised) in assay [13] was 0.97 (inactive). In addition, the normalised cell number in [13] (setting [19]) came to 1.13; in assay [13] (setting [20]), 1.1. The activity remaining in assay [14] is 122% (inactive). Moreover, the fold change in assay [15] (stronger effect = lower value) is 0.851 (inactive); in assay [15] (setting [21]), 1.36. Besides, the cell count is 8010 in [15] (setting [22]) and 9410 in assay [15] (setting [23]). Also, the z-score in assay [17] (MELAS cybrid survival, CellTiter-Glo 48 h, stronger effect = higher value) is -0.426 (inactive); in assay [17] (Rieske KO mouse fibroblast survival, CellTiter-Glo 72 h) it was -0.509.
Consider `CC(N)Cc1ccc(O)cc1` (stereo not given), for which the inhibition in [12] was -0.0931% (inactive). For the same compound, in [13], the red/green cell ratio (normalised) is 0.93 (inactive). Also, the normalised cell number in [13] (setting [19]) turned out to be 1.27; in assay [13] (setting [20]) it was 1.19. In addition, the activity remaining in assay [14] was 111% (inactive). The remaining NAD in [18] was 10 nM (inactive).
Consider `COc1ccc(/C=C/c2cc(O)cc(O)c2)cc1`, for which the inhibition in [12] was 16.8% (inactive). In assay [13], the red/green cell ratio (normalised) was 1.08 (inactive). Also, the normalised cell number in [13] (setting [19]) was 0.95; in [13] (setting [20]), 1.03. Moreover, the activity remaining in assay [14] was 103% (inactive). Moreover, in [16], the luciferase signal is 176 AU (inactive).
Regarding `CCOP(=S)(OCC)Oc1nc(Cl)c(Cl)cc1Cl`, the inhibition in assay [12] was -10.3% (inactive). The red/green cell ratio (normalised) in [13] was 0.91 (inactive). The normalised cell number in assay [13] (setting [19]) came to 0.9; in assay [13] (setting [20]) it was 0.82. Besides, the activity remaining in assay [14] is 79.3% (inactive). The fold change in assay [15] (stronger effect = lower value) is 0.887 (inactive); in [15] (setting [21]) it was 1.26. Moreover, the cell count was 8030 in assay [15] (setting [22]) and 9060 in assay [15] (setting [23]). The remaining NAD in [18] was 10 nM (inactive).
As for `COc1ccc2c3c([nH]c2c1)C(C)=NCC3`, the fluorescence slope change in [1] was 7.9% (inactive). In addition, the inhibition in [2] was -62.4%; in [12], -10.2% (inactive). Further, the score in assay [3] is 1.32. In addition, the rescue above control in assay [4] was -1.53. For the same compound, in assay [5], the cytochrome c release ratio stood at 0.94. For the same compound, the inhibition of aggregation in [6] was determined as 51%. Moreover, the glutamate uptake change in [7] turned out to be 48%. In addition, the inclusion score in assay [8] worked out at 2. Also, the aggregation suppression score in assay [9] turned out to be 0.883. For the same compound, the survival in [10] is 6 (inactive). The parasite load remaining in [11] is 83.9% (inactive) and 28.8% (inactive) and 84.4% (inactive). Further, the viability in assay [11] is 103% and 71.6% and 83.5%. Also, the red/green cell ratio (normalised) in [13] is 0.92 (inactive). The normalised cell number in [13] (setting [19]) came out at 1.06; in [13] (setting [20]), 0.98. In addition, the activity remaining in [14] was 124% (inactive). Besides, the values for the fold change in assay [15] (stronger effect = lower value) and in [15] (setting [21]) were 0.95 (inactive) and 1.3, respectively. In addition, the cell count amounted to 8720 in assay [15] (setting [22]) and 9180 in assay [15] (setting [23]). Moreover, the luciferase signal in assay [16] is 68 AU (inactive).
